Records with an inconclusive call do not appear. Values without a mark were called inactive. Activity calls are given as the source filed them. The call rests on the fitted dose curve; in most records, active means well fitted cell-killing curve with a large enough effect; inconclusive means small, poorly fitted or top-dose-only effect, or effect the other way; inactive means no such curve, though single readings can be large or run the other way.
How the values were obtained:
[1] = Quantitative High-Throughput drug screen in 47 multiple myeloma cell lines against the NCATS MIPE library collection: FR4_PLB cell viability assay (AID 1918924; further: nearly all actives have a fitted effect of over 35% in size)
Summary of the method: (§1)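 Myeloma cells (500 per well) were exposed to MIPE 4.0 compounds by pin transfer and incubated 48 hours at 37C, 5% CO2. Viability was read as ATP by CellTiter-Glo luminescence, normalised to DMSO (100%) and media-only (0%) wells.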

[2] = Quantitative High-Throughput drug screen in 47 multiple myeloma cell lines against the NCATS MIPE library collection: Delta47_JCRB cell viability assay (AID 1918925; further: nearly all actives have a fitted effect of over 45% in size)
Summary of the method: (§2)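 qHTS of the MIPE 4.0 collection: 500 myeloma cells/well, 48 h drug exposure at 37C in 5% CO2, then CellTiter-Glo for 5 min at room temperature before luminescence reading.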

[3] = Quantitative High-Throughput drug screen in 47 multiple myeloma cell lines against the NCATS MIPE library collection: EJM_DSMZ cell viability assay (AID 1918926; further: nearly all actives have a fitted effect of over 30% in size)
Summary of the method: as §2

[4] = Quantitative High-Throughput drug screen in 47 multiple myeloma cell lines against the NCATS MIPE library collection: AMO1_DSMZ cell viability assay (AID 1918927; further: nearly all actives have a fitted effect of over 30% in size)
Summary of the method: as §2

[5] = Quantitative High-Throughput drug screen in 47 multiple myeloma cell lines against the NCATS MIPE library collection: ARP1_JJKsccF8 cell viability assay (AID 1918928; further: nearly all actives have a fitted effect of over 40% in size)
Summary of the method: (§3)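 500 cells/well; MIPE 4.0 library pinned in; 48 h, 37 °C, 5% CO2; CellTiter-Glo ATP luminescence. Controls: DMSO = 100% viability, medium only = 0%.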

[6] = Quantitative High-Throughput drug screen in 47 multiple myeloma cell lines against the NCATS MIPE library collection: ARD_JJKsccE7 cell viability assay (AID 1918929)
Summary of the method: as §2

[7] = Quantitative High-Throughput drug screen in 47 multiple myeloma cell lines against the NCATS MIPE library collection: Karpas620_DSMZ cell viability assay (AID 1918959); further: nearly all actives have a fitted effect of over 30% in size
Summary of the method: as §1

[8] = Quantitative High-Throughput drug screen in 47 multiple myeloma cell lines against the NCATS MIPE library collection: KMM1_JCRB cell viability assay (AID 1918960); further: nearly all actives have a fitted effect of over 30% in size
Summary of the method: as §3

[9] = Quantitative High-Throughput drug screen in 47 multiple myeloma cell lines against the NCATS MIPE library collection: Karpas417_ECACC cell viability assay (AID 1918961); settings: Karpas417 myeloma viability, CellTiter-Glo ATP luminescence, 48 h; viability (% of DMSO): at 45.8 µM (top of the series)
Summary of the method: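 CellTiter-Glo ATP luminescence gave viability after 48 h compound treatment at 37C of 500 multiple myeloma cells per well. Normalisation used DMSO-only wells as 100% and media-only wells as 0% viability; primary qHTS of approved and investigational drugs.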

[10] = Quantitative High-Throughput drug screen in 47 multiple myeloma cell lines against the NCATS MIPE library collection: KHM11_PLB cell viability assay (AID 1918962); further: nearly all actives have a fitted effect of over 35% in size
Summary of the method: as §1
Potency means the concentration at half of the fitted maximal effect.

SMILES	Potency [1]	Potency [2]	Potency [3]	Potency [4]	Potency [5]	Potency [6]	Potency [7]	Potency [8]	Potency [9]	Potency [10]	viability (% of DMSO control) [1]	viability, % of control [3]	viability, % of DMSO [4]	viability [6]	viability, % of DMSO control [10]
CC(C)(C)c1cnc(CSc2cnc(NC(=O)C3CCNCC3)s2)o1	93.5 nM (active)	264 nM (active)	105 nM (active)	1480 nM (active)	209 nM (active)	235 nM (active)	372 nM (active)	187 nM (active)	132 nM (active)	74.3 nM (active)	–	–	–	–	–
COc1ccc(F)c(F)c1C(=O)c1cnc(NC2CCN(S(C)(=O)=O)CC2)nc1N	2350 nM (active)	1180 nM (active)	2350 nM (active)	833 nM (active)	2350 nM (active)	1180 nM (active)	2640 nM (active)	–	743 nM (active)	1870 nM (active)	–	–	–	–	–
Cc1ccc(C(=O)Nc2ccc(CN3CCN(C)CC3)c(C(F)(F)F)c2)cc1C#Cc1cnc2cccnn12	1480 nM (active)	662 nM (active)	2640 nM (active)	2960 nM (active)	1660 nM (active)	14800 nM (active)	5260 nM (active)	2090 nM (active)	469 nM (active)	662 nM (active)	–	–	–	–	–
COC(=O)[C@]12CCC(C)(C)C[C@@H]1[C@@H]1C(=O)C=C3[C@@]4(C)C=C(C#N)C(=O)C(C)(C)[C@@H]4CC[C@@]3(C)[C@]1(C)CC2	372 nM (active)	235 nM (active)	418 nM (active)	469 nM (active)	469 nM (active)	662 nM (active)	526 nM (active)	662 nM (active)	526 nM (active)	469 nM (active)	–	–	–	–	–
COc1ccc(CC2c3cc(OC)c(OC)cc3CC[N+]2(C)CCC(=O)OCCCCCOC(=O)CC[N+]2(C)CCc3cc(OC)c(OC)cc3C2Cc2ccc(OC)c(OC)c2)cc1OC (centres undefined)	–	3280 nM (active)	–	–	–	–	–	–	–	–	122% [at 5.15 µM]	94.3% [at 5.15 µM]	97.7% [at 5.15 µM]	97.8% [at 5.15 µM]	95.7% [at 5.15 µM]
Cc1cnc(Nc2ccc(F)cc2Cl)nc1-c1c[nH]c(C(=O)N[C@H](CO)c2cccc(Cl)c2)c1	29600 nM (active)	7430 nM (active)	23500 nM (active)	4180 nM (active)	–	14800 nM (active)	1050 nM (active)	–	–	526 nM (active)	–	–	–	–	–
COc1cc2ncn(-c3cc(OCc4ccccc4C(F)(F)F)c(C(N)=O)s3)c2cc1OC	5260 nM (active)	7430 nM (active)	2640 nM (active)	743 nM (active)	–	935 nM (active)	235 nM (active)	–	13200 nM (active)	18700 nM (active)	–	–	–	–	–
COc1ccc(OC)c(-c2nnc3ccc(-c4ccc(OC)c(O[C@@H]5CCOC5)c4)nn23)c1	11800 nM (active)	9350 nM (active)	16600 nM (active)	–	18700 nM (active)	16600 nM (active)	8330 nM (active)	8330 nM (active)	10500 nM (active)	7430 nM (active)	–	–	–	–	–
CCCCOc1c(C(=O)c2c(F)cc(C)cc2F)cnc2n[nH]cc12	4180 nM (active)	2640 nM (active)	2640 nM (active)	–	4180 nM (active)	2960 nM (active)	7430 nM (active)	2350 nM (active)	2350 nM (active)	3720 nM (active)	–	–	–	–	–
COc1cccc(Nc2c(C(N)=O)cnc3c(C)cc(S(=O)(=O)c4cccc(C(=O)N(C)C)c4)cc23)c1	inactive	inactive	inactive	12900 nM (active)	–	12900 nM (active)	–	10200 nM (active)	–	–	–	–	–	–	–
Nc1cc(C(F)(F)F)c(-c2cc(N3CCOCC3)nc(N3CCOCC3)n2)cn1	148 nM (active)	296 nM (active)	5900 nM (active)	105 nM (active)	–	187 nM (active)	235 nM (active)	–	–	1050 nM (active)	–	–	–	–	–
COc1cc(C)c(Sc2cnc(NC(=O)c3ccc(CNC(C)C(C)C)cc3)s2)cc1C(=O)N1CCN(C(C)=O)CC1 (centres undefined)	14800 nM (active)	2350 nM (active)	16600 nM (active)	inactive	–	–	–	inactive	–	18700 nM (active)	–	–	–	–	–
C1=CCOCc2cc(ccc2OCCN2CCCC2)Nc2nccc(n2)-c2cccc(c2)OCC1	3320 nM (active)	2350 nM (active)	2640 nM (active)	3320 nM (active)	–	1870 nM (active)	2090 nM (active)	1870 nM (active)	1660 nM (active)	1660 nM (active)	–	–	–	–	–
COc1cc2c(Oc3ccc(NC(=O)C4(C(=O)Nc5ccc(F)cc5)CC4)cc3F)ccnc2cc1OCCCN1CCOCC1	14800 nM (active)	418 nM (active)	18700 nM (active)	5260 nM (active)	–	2640 nM (active)	6620 nM (active)	2960 nM (active)	2350 nM (active)	7430 nM (active)	–	–	–	–	–
CCCn1c(=O)c2[nH]c(-c3cnn(Cc4cccc(C(F)(F)F)c4)c3)nc2n(CC)c1=O	5900 nM (active)	inactive	14800 nM (active)	inactive	–	–	–	1660 nM (active)	–	inactive	–	–	–	–	–
Nc1ccccc1NC(=O)c1ccc(CNC(=O)OCc2cccnc2)cc1	2960 nM (active)	372 nM (active)	3720 nM (active)	–	1320 nM (active)	935 nM (active)	2640 nM (active)	418 nM (active)	469 nM (active)	4180 nM (active)	–	–	–	–	–

SMILES	Potency [1]	Potency [2]	Potency [3]	Potency [4]	Potency [5]	Potency [6]	Potency [7]	Potency [8]	Potency [9]	Potency [10]	viability (% of DMSO control) [1]	viability, % of control [3]	viability, % of DMSO [4]	viability [6]	viability, % of DMSO control [10]
Cc1cn(-c2cc(NC(=O)c3ccc(C)c(Nc4nccc(-c5cccnc5)n4)c3)cc(C(F)(F)F)c2)cn1	20900 nM (active)	inactive	18700 nM (active)	inactive	–	–	–	264 nM (active)	–	inactive	–	–	–	–	–
COc1ccc(C(=O)CC2(O)C(=O)Nc3c(Cl)ccc(Cl)c32)cc1 (centres undefined)	833 nM (active)	3720 nM (active)	3320 nM (active)	526 nM (active)	–	1320 nM (active)	–	1180 nM (active)	–	inactive	–	–	–	–	–
CN(C)CC=CC(=O)Nc1cc2c(Nc3ccc(F)c(Cl)c3)ncnc2cc1O[C@H]1CCOC1	14800 nM (active)	3720 nM (active)	16600 nM (active)	935 nM (active)	–	5260 nM (active)	2640 nM (active)	3720 nM (active)	–	7430 nM (active)	–	–	–	–	–
Nc1ccccc1NC(=O)c1ccc(CNc2nccc(-c3cccnc3)n2)cc1	935 nM (active)	166 nM (active)	3320 nM (active)	–	662 nM (active)	935 nM (active)	1660 nM (active)	1050 nM (active)	469 nM (active)	2640 nM (active)	–	–	–	–	–
C[C@@H](Oc1cc(-c2cnn(C3CCNCC3)c2)cnc1N)c1c(Cl)ccc(F)c1Cl	18700 nM (active)	2090 nM (active)	18700 nM (active)	18700 nM (active)	–	11800 nM (active)	14800 nM (active)	13200 nM (active)	2640 nM (active)	3720 nM (active)	–	–	–	–	–
Cn1cc(-c2[nH]c3cc(NC(=O)[C@H](N)C4CCCCC4)cc4c3c2C=NNC4=O)cn1	296 nM (active)	935 nM (active)	526 nM (active)	2960 nM (active)	–	4690 nM (active)	–	526 nM (active)	–	1480 nM (active)	–	–	–	–	–
CC1=C(CO)C(=O)O[C@@H]([C@@H](C)[C@H]2CC[C@H]3[C@@H]4C[C@H]5O[C@]56[C@@H](O)C=CC(=O)[C@]6(C)[C@@H]4CC[C@]23C)C1	372 nM (active)	148 nM (active)	235 nM (active)	–	166 nM (active)	inactive	inactive	inactive	–	209 nM (active)	–	–	–	–	–
O=C(O)c1ccc2c(c1)nc(Nc1cccc(Cl)c1)c1ccncc12	5260 nM (active)	4180 nM (active)	9350 nM (active)	–	9350 nM (active)	8330 nM (active)	4180 nM (active)	–	935 nM (active)	5900 nM (active)	–	–	–	–	–
O=C(NCCS(=O)(=O)c1ccc(C(F)(F)F)cn1)c1ccc(Cl)cc1	inactive	inactive	inactive	inactive	–	inactive	–	inactive	23.5 nM (active)	inactive	–	–	–	–	–
Cn1c2ccccc2c2c3c(c4c5ccccc5n(CCC#N)c4c21)CNC3=O	4690 nM (active)	1480 nM (active)	2960 nM (active)	–	7430 nM (active)	2350 nM (active)	2350 nM (active)	–	148 nM (active)	833 nM (active)	–	–	–	–	–
CCOc1ccccc1OCCNC(C)Cc1ccc(OC)c(S(N)(=O)=O)c1 (centres undefined)	inactive	inactive	inactive	–	inactive	inactive	inactive	–	–	inactive	–	–	–	–	–
Nc1ncnc2c1c(-c1cnc3[nH]ccc3c1)nn2C1CCCC1	662 nM (active)	235 nM (active)	6620 nM (active)	662 nM (active)	–	1320 nM (active)	662 nM (active)	–	–	296 nM (active)	–	–	–	–	–
CCc1c2c(nc3ccc(O)cc13)-c1cc3c(c(=O)n1C2)COC(=O)[C@]3(O)CC	590 nM (active)	37.2 nM (active)	187 nM (active)	–	187 nM (active)	1660 nM (active)	743 nM (active)	132 nM (active)	332 nM (active)	166 nM (active)	–	–	–	–	–
O=C(c1ccc(Nc2nccc(-c3cc4ccccc4s3)n2)cc1)N1CCC(N2CCCC2)CC1	13200 nM (active)	2960 nM (active)	18700 nM (active)	7430 nM (active)	–	9350 nM (active)	–	–	2090 nM (active)	3720 nM (active)	–	–	–	–	–
CNc1nccc(-c2cccnc2Oc2cc(C(=O)Nc3cccc(C(F)(F)F)c3)ccc2C)n1	16600 nM (active)	16600 nM (active)	16600 nM (active)	9350 nM (active)	–	9350 nM (active)	5900 nM (active)	–	–	1050 nM (active)	–	–	–	–	–
CC(C)c1nn(-c2c(Cl)cccc2Cl)c2nc(Cc3ccc(OCCO)cc3)[nH]c(=O)c12	105 nM (active)	166 nM (active)	132 nM (active)	–	118 nM (active)	inactive	inactive	inactive	inactive	148 nM (active)	–	–	–	–	–

From PubChem BioAssay (NCATS)
